This note sets out measurements from PubChem BioAssay AID1259412 (Laboratorio de Genomica e Expressao (LGE), UNICAMP, 2018).

A short description of assay [1]: AOX inhibitors, oxygen consumption, profiling panel (AID 1259412).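 For growth (% of control): growth monitored over 72 h.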 The conditions noted are these: AOX-dependent respiration, at 500 µM; for growth (% of control): O2 uptake, measured here: growth; for O2 uptake (% of control): measured here: O2 uptake, control condition (no AOX).
The test system of assay [2] is alternative oxidase (AOX). Described as above. The conditions noted are these: AOX-dependent respiration, at 500 µM, stronger effect = lower value.
[3] abbreviates: AOX-dependent treatment condition, stronger effect = lower value.

Activity calls are given as the source filed them. The rule behind the calls is not given here.

As to `COc1cc(NC(=O)c2cccc(C#N)c2)cc(OC)c1OC`, the growth (% of control) stood at 89.6% in assay [1] (setting [3]) and 90.9% in assay [1] (control condition). The O2 uptake (% of control) is 104% in assay [1] (stronger effect = lower value) and 91.5% (inactive) in assay [2].

Take `COc1cccc(C(=O)Nc2cccc(NC(=O)c3cccc(OC)c3)c2)c1`: the growth (% of control) in assay [1] (setting [3]) came to 95.4%; in assay [1] (control condition), 96.8%. Besides, the results for the O2 uptake (% of control) in assay [1] (stronger effect = lower value) and in assay [2] were 102% and 79.2% (inactive), respectively.

For `O=C(Nc1cccc([N+](=O)[O-])c1)c1ccccc1`, the growth (% of control) in assay [1] (setting [3]) stood at 61.1%; in assay [1] (control condition), 103%. Further, the O2 uptake (% of control) is 95.6% in assay [1] (stronger effect = lower value) and 36% (active) in assay [2].

As to `COc1cccc(C(=O)Nc2cccc(S(=O)(=O)c3cccc(N)c3)c2)c1`, the growth (% of control) was 132% in assay [1] (setting [3]) and 112% in assay [1] (control condition). In addition, the figures for the O2 uptake (% of control) in assay [1] (stronger effect = lower value) and in assay [2] were 105% and 98.1% (inactive), respectively.

In the case of `COc1cccc(C(=O)Nc2cccc(Br)c2)c1`, the growth (% of control) in assay [1] (setting [3]) came out at 51.9%; in assay [1] (control condition), 92%. For the same molecule, the results for the O2 uptake (% of control) in assay [1] (stronger effect = lower value) and in assay [2] were 85.8% and 27.5% (active), respectively.

Take `N#Cc1cccc(C(=O)Nc2cccc(NC(=O)c3cccc(C#N)c3)c2)c1`: the growth (% of control) in assay [1] (setting [3]) turned out to be 91.4%; in assay [1] (control condition), 132%. Moreover, the O2 uptake (% of control) in assay [1] (stronger effect = lower value) was determined as 107%; in assay [2] it was 95.1%.

On to `COc1cc(NC(=O)c2cccc(Cl)c2)cc(OC)c1OC`, for which the results for the growth (% of control) in assay [1] (setting [3]) and in assay [1] (control condition) were 82.2% and 78%, respectively. Further, the values for the O2 uptake (% of control) in assay [1] (stronger effect = lower value) and in assay [2] were 97.8% and 81.5% (active), respectively.

For `O=C(Nc1cccc(I)c1)c1cccc(I)c1`, the growth (% of control) in assay [1] (setting [3]) came out at 87.3%; in assay [1] (control condition), 90.6%. The O2 uptake (% of control) was 96.7% in assay [1] (stronger effect = lower value) and 25.1% (active) in assay [2].

As to `O=C(Nc1cccc(C(F)(F)F)c1)c1cccc(I)c1`, the growth (% of control) came out at 49.4% in assay [1] (setting [3]) and 83.8% in assay [1] (control condition). In addition, the O2 uptake (% of control) in assay [1] (stronger effect = lower value) is 82.2%; in assay [2], 17.5% (active).

`N#Cc1cccc(C(=O)Nc2cccc(C(F)(F)F)c2)c1`: the growth (% of control) in assay [1] (setting [3]) stood at 49.7%; in assay [1] (control condition), 90.1%. Moreover, the O2 uptake (% of control) was 89.3% in assay [1] (stronger effect = lower value) and 28.9% (active) in assay [2].

Regarding `O=C(Nc1cccc(C(F)(F)F)c1)c1cccc(F)c1`, the growth (% of control) in assay [1] (setting [3]) amounted to 7.63%; in assay [1] (control condition) it was 35.2%. Further, the O2 uptake (% of control) was 83% in assay [1] (stronger effect = lower value) and 13.8% (active) in assay [2].

Take `Cc1cccc(C(=O)Nc2cccc(I)c2)c1`: the growth (% of control) is 61.9% in assay [1] (setting [3]) and 110% in assay [1] (control condition). Also, the O2 uptake (% of control) is 93.2% in assay [1] (stronger effect = lower value) and 13.3% (active) in assay [2].

For `COc1cccc(C(=O)Nc2ccccc2)c1`, the results for the growth (% of control) in assay [1] (setting [3]) and in assay [1] (control condition) were 43.8% and 60.4%, respectively. The O2 uptake (% of control) is 95.1% in assay [1] (stronger effect = lower value) and 57.1% (active) in assay [2].

On to `O=C(Nc1cccc(Cl)c1)c1cccc(I)c1`, for which the growth (% of control) worked out at 73% in assay [1] (setting [3]) and 88.6% in assay [1] (control condition). Also, the results for the O2 uptake (% of control) in assay [1] (stronger effect = lower value) and in assay [2] were 80.5% and 15.4% (active), respectively.

In the case of `O=C(Nc1cccc(C(F)(F)F)c1)c1cccc(Cl)c1`, the growth (% of control) in assay [1] (setting [3]) is 37.9%; in assay [1] (control condition), 93.2%. Further, the O2 uptake (% of control) in assay [1] (stronger effect = lower value) is 93.2%; in assay [2], 15.8% (active).

Take `O=C(Nc1ccc(N2CCOCC2)cc1)c1cccc(Cl)c1`: the growth (% of control) in assay [1] (setting [3]) is 89.6%; in assay [1] (control condition), 92.8%. The O2 uptake (% of control) in assay [1] (stronger effect = lower value) was 90.9%; in assay [2], 81.3% (active).

On to `O=C(Nc1cccc(Cl)c1)c1ccccc1`, for which the growth (% of control) came out at 46.9% in assay [1] (setting [3]) and 118% in assay [1] (control condition). Besides, the O2 uptake (% of control) is 88% in assay [1] (stronger effect = lower value) and 21.5% (active) in assay [2].

As to `O=C(NCc1ccc2c(c1)OCO2)c1cccc(Cl)c1`, the values for the growth (% of control) in assay [1] (setting [3]) and in assay [1] (control condition) were 55.3% and 72%, respectively. The O2 uptake (% of control) in assay [1] (stronger effect = lower value) was 101%; in assay [2] it was 14.2% (active).

In the case of `O=C(Nc1cccc(OCc2ccccc2)c1)c1ccccc1`, the growth (% of control) in assay [1] (setting [3]) is 99.7%; in assay [1] (control condition), 117%. For the same molecule, the results for the O2 uptake (% of control) in assay [1] (stronger effect = lower value) and in assay [2] were 90.5% and 38.2% (active), respectively.

On to `O=C(NCc1ccc2c(c1)OCO2)c1cccc(F)c1`, for which the results for the growth (% of control) in assay [1] (setting [3]) and in assay [1] (control condition) were 39.8% and 48.8%, respectively. The results for the O2 uptake (% of control) in assay [1] (stronger effect = lower value) and in assay [2] were 89.6% and 36.9% (active), respectively.

With `O=C(NCc1ccc2c(c1)OCO2)c1cccc(Br)c1`, the growth (% of control) in assay [1] (setting [3]) turned out to be 88%; in assay [1] (control condition), 82.8%. The results for the O2 uptake (% of control) in assay [1] (stronger effect = lower value) and in assay [2] were 94.7% and 24.4% (active), respectively.

With `COc1cccc(C(=O)Nc2cccc(C(F)(F)F)c2)c1`, the growth (% of control) turned out to be 11.8% in assay [1] (setting [3]) and 57.4% in assay [1] (control condition). Besides, the O2 uptake (% of control) in assay [1] (stronger effect = lower value) is 90.2%; in assay [2] it was 37.6% (active).

Regarding `N#Cc1cccc(C(=O)NCc2ccc3c(c2)OCO3)c1`, the growth (% of control) in assay [1] (setting [3]) stood at 79.6%; in assay [1] (control condition), 79.7%. Further, the O2 uptake (% of control) in assay [1] (stronger effect = lower value) is 103%; in assay [2], 66.1% (active).

`COc1cccc(C(=O)Nc2cc(OC)c(OC)c(OC)c2)c1`: the growth (% of control) in assay [1] (setting [3]) was determined as 104%; in assay [1] (control condition), 89%. The O2 uptake (% of control) was 101% in assay [1] (stronger effect = lower value) and 77.6% (inactive) in assay [2].

Turning to `O=C(Nc1cccc(NC(=O)c2cccc(Br)c2)c1)c1cccc(Br)c1`, the growth (% of control) in assay [1] (setting [3]) stood at 77.6%; in assay [1] (control condition), 95.3%. Also, the O2 uptake (% of control) in assay [1] (stronger effect = lower value) is 105%; in assay [2], 66.5% (active).

Take `N#Cc1cccc(C(=O)Nc2cccc(F)c2)c1`: the growth (% of control) came to 55.1% in assay [1] (setting [3]) and 107% in assay [1] (control condition). Also, the O2 uptake (% of control) is 103% in assay [1] (stronger effect = lower value) and 53.5% (active) in assay [2].

As for `O=C(Nc1cccc([N+](=O)[O-])c1)c1cccc(F)c1`, the growth (% of control) stood at 91.1% in assay [1] (setting [3]) and 120% in assay [1] (control condition). Moreover, the O2 uptake (% of control) is 92.7% in assay [1] (stronger effect = lower value) and 44.8% (active) in assay [2].

For the molecule `N#Cc1cccc(C(=O)Nc2cccc(Br)c2)c1`, the growth (% of control) in assay [1] (setting [3]) came to 62.4%; in assay [1] (control condition), 89.7%. In addition, the O2 uptake (% of control) in assay [1] (stronger effect = lower value) is 82.6%; in assay [2] it was 21.3% (active).

On to `COc1cc(NC(=O)c2cccc(Br)c2)cc(OC)c1OC`, for which the growth (% of control) in assay [1] (setting [3]) was 90.6%; in assay [1] (control condition), 84.3%. The results for the O2 uptake (% of control) in assay [1] (stronger effect = lower value) and in assay [2] were 90% and 63.6% (active), respectively.

Regarding `O=C(Nc1cccc(Cl)c1)c1cccc(Cl)c1`, the growth (% of control) is 48.1% in assay [1] (setting [3]) and 80.2% in assay [1] (control condition). In addition, the O2 uptake (% of control) in assay [1] (stronger effect = lower value) was 89.8%; in assay [2] it was 9.19% (active).

Take `O=C(Nc1cccc(C(F)(F)F)c1)c1ccccc1I`: the growth (% of control) in assay [1] (setting [3]) is 14.6%; in assay [1] (control condition) it was 92%. The O2 uptake (% of control) in assay [1] (stronger effect = lower value) was 79.2%; in assay [2], 14.3% (active).

For `N#Cc1cccc(C(=O)Nc2ccccc2)c1`, the figures for the growth (% of control) in assay [1] (setting [3]) and in assay [1] (control condition) were 58.9% and 89.5%, respectively. The O2 uptake (% of control) in assay [1] (stronger effect = lower value) is 105%; in assay [2], 69.6% (active).

As to `O=C(Nc1cccc(F)c1)c1ccccc1`, the growth (% of control) in assay [1] (setting [3]) was 83%; in assay [1] (control condition), 92.8%. For the same molecule, the O2 uptake (% of control) in assay [1] (stronger effect = lower value) was 102%; in assay [2] it was 43.6% (active).

Take `O=C(Nc1cccc(NC(=O)c2cccc(Cl)c2)c1)c1cccc(Cl)c1`: the growth (% of control) was found to be 90.7% in assay [1] (setting [3]) and 114% in assay [1] (control condition). The O2 uptake (% of control) is 97.7% in assay [1] (stronger effect = lower value) and 49.2% (active) in assay [2].

For `Nc1cccc(S(=O)(=O)c2cccc(NC(=O)c3cccc(Br)c3)c2)c1`, the growth (% of control) worked out at 86.5% in assay [1] (setting [3]) and 64% in assay [1] (control condition). Moreover, the O2 uptake (% of control) was determined as 105% in assay [1] (stronger effect = lower value) and 110% in assay [2].

Take `O=C(NCc1ccc2c(c1)OCO2)c1cccc(I)c1`: the values for the growth (% of control) in assay [1] (setting [3]) and in assay [1] (control condition) were 99.2% and 97.5%, respectively. Besides, the O2 uptake (% of control) in assay [1] (stronger effect = lower value) was 99.1%; in assay [2], 26.3% (active).

`O=C(Nc1ccc(N2CCOCC2)cc1)c1ccccc1`: the growth (% of control) in assay [1] (setting [3]) was 85.7%; in assay [1] (control condition), 87.8%. Also, the O2 uptake (% of control) in assay [1] (stronger effect = lower value) was 93.3%; in assay [2], 93.8% (inactive).

With `O=C(Nc1ccc(N2CCOCC2)cc1)c1cccc(Br)c1`, the growth (% of control) in assay [1] (setting [3]) was 76.7%; in assay [1] (control condition), 92.2%. The O2 uptake (% of control) is 100% in assay [1] (stronger effect = lower value) and 85% (active) in assay [2].
